# Assay outcomes as filed in PubChem BioAssay.
# Sampled rows, rich in hits. Any-hit rate of the full collection: about 12%.
# CHX counter – Cycloheximide Counterscreen for Small Molecule Inhibitors of Shiga Toxin | cell reporter, cycloheximide protein synthesis inhibition counterscreen | max response, % | 12% of 300,000 active; in the data active means max response mostly above about 13%, no sharp cut-off; inactive means mostly below about 14%; further: read at 38.3 µM for the half of the compounds with a filed dose; 0% is about no effect
# MARV entry inh – qHTS for inhibitors of binding or entry into cells for Marburg Virus. Marburg virus pseudotyped entry inhibition, cell reporter. Potency, µM (titrated, usually from 37.8 µM), inactives show at the top dose activity change, negative = inhibition, hits mostly inhibitors. 1.8% of 300,000 active. AID 540276, 2011; calls by dose curve; tested in HEK293 cells; further: potency means the concentration at half of the fitted maximal effect; on the % scale 0 is the no-effect control and ±100 the full control effect
# Shiga toxin inh – A qHTS for Small Molecule Inhibitors of Shiga Toxin; Vero cells, Shiga toxin protein synthesis inhibition reporter; inhibition, % at 38.7 µM; 9.2% of 290,000 active; AID 2315, 2010; in the data active means inhibition mostly above about 28%, no sharp cut-off; inactive means mostly below about 43%; further: 0% is about no effect
# Lassa entry inh – qHTS for Inhibitors of binding or entry into cells for Lassa Virus; Lassa virus pseudotype entry inhibition, cell reporter; Potency, µM (top dose mostly 37.9 µM), inactives show at the top dose activity change, negative = inhibition, usual class: inhibitors; 1.2% of 300,000 active; calls by dose curve; tested in HEK293 cells; further: potency means the concentration at half of the fitted maximal effect; on the % scale 0 is the no-effect control and ±100 the full control effect; nearly all actives have a fitted effect of over 50% in size
# An asterisk follows results filed as active; ? = inconclusive; / = no result given; [ ] = another dose, or the depositor's remark.
SMILES,CHX counter,MARV entry inh,Shiga toxin inh,Lassa entry inh
O=C1CCC/C1=C\Nc1ccc(Cl)c([N+](=O)[O-])c1,9,0%,18,-6%
O=C(CNC(=O)c1ccccc1Br)N/N=C/c1cccnc1,-1,12%[46.1 µM],22,27%[46.1 µM]
COc1ccc(S(=O)(=O)N(CC(=O)NC2CC2)c2ccc(C)cc2)cc1,2,?,9,1%
O=C(CSc1nccc(=O)[nH]1)NN(c1ccccc1)c1ccccc1,-4,?,-10,?
Cc1ccc(/C(O)=C2/C(=O)C(=O)OC2c2ccc(Cl)cc2)cc1 (centres undefined),24*,9%,20,-3%
CC1(C2CCC3C4CCC5CC6(CCC5(C)C4C(=O)CC32C)OCCO6)OCCO1 (centres undefined),/,?,/,-21%[46.1 µM]
ClCc1csc(-c2ccccc2Cl)n1,13,7%[46.1 µM],5,-2%
O=c1[nH]c2cc3c(cc2cc1C(c1nnnn1Cc1ccccc1)N1CCCc2ccccc21)OCO3 (centres undefined),16*,?,44*,-13%
Cc1c(C)n(C(=O)CSc2nc3ccccc3[nH]2)c2ccccc12,-5,-6%,-2,0%
Cc1nnc(SCC(=O)Nc2ccccc2F)n1-c1ccc(F)cc1,-5,/,-13,/
CCOc1cc(/C=N/Nc2nc(=O)[nH]nc2C)ccc1O,43*,1%[46.1 µM],71*,-5%
N#Cc1cc2c(nc1SC1CC(=O)N(c3ccccc3)C1=O)CCC2 (centres undefined),83*,?,115*,3%
Cc1c(NC(=O)c2cccc3c(Cl)cccc23)cccc1-c1nc2ccccc2o1,/,9%[46.1 µM],/,?
Cc1cccc(NC(=O)c2ccc(NCCO)c([N+](=O)[O-])c2)n1,30*,?,53*,-18%[46.1 µM]
C[n+]1c(/C=C/c2ccc3c(c2)OCO3)ccc2ccccc21,51*,?,95*,0%[46.1 µM]
Cc1ccc(CNC(=O)C2CCC(CNS(=O)(=O)c3ccc4c(c3)CCCC(=O)N4)CC2)cc1 (centres undefined),/,/,/,2%[46.1 µM]
O=S(=O)(c1ccccc1)n1ccc2cccnc21,-1,-8%[46.1 µM],-14,-4%
COc1cc2c(cc1NCc1ccccn1)oc1ccccc12,11,19%[46.1 µM],33*,15%
C/C(=N\NC(=O)c1nn(C)cc1Br)c1cccc(NC(=O)C2CCCC2)c1,65*,17%,102*,8%
Cc1n[nH]c(=O)nc1N/N=C/c1ccco1,11,?,28*,?
C(=C\c1ccncc1)/c1ccncc1,-2,/,-1,/
Cc1ccc(Nc2ncnc(N)n2)cc1C,26*,/,50*,/
CCc1cc(=O)oc2c(C)c(OC(C)C(=O)NCCCn3ccnc3)ccc12 (centres undefined),-3,/,-1,/
COc1cc(C#Cc2c(-c3ccccc3)n(C)c3ccccc23)cc(OC)c1,2,/,-6,/
O=C(Nc1ccc(O)c2c(=O)cc(-c3ccccc3Cl)oc12)c1cc(Cl)cc(Cl)c1,-2,/,-6,/
SMILES,CHX counter,MARV entry inh,Shiga toxin inh,Lassa entry inh
Cc1ccc(NC(=S)Nc2ccc3cn[nH]c3c2)c(C)c1,2,5%[46.1 µM],20,6%
CCc1nnc(NC(=O)/C=C/c2ccco2)s1,27*,-2%,55,/
COc1ccccc1CCNC(=O)CCn1nc(C)c2c(C)n(-c3ccccc3)nc2c1=O,12,/,-4,/
NC(=O)C1CCN(C(=O)CCSCc2ccccc2)CC1,24*,/,7,/
CCOC(=O)C1=C(C)OC(N)=C(C#N)C1c1ccc(C)s1 (centres undefined),10,4%[46.1 µM],-9,/
Cc1cc(C)c2c(c1)-c1c(ssc1=S)C(C)(C)N2C(=O)CSc1nncn1C,-6,14µM*,-26,?
CC(C)(C)C(=O)[C@H]1[C@H](c2ccccc2)[C@@]2(N=C(c3ccccc3)OC2=O)C2c3ccccc3C=NN21 (some centres undefined),40*,?,26,?
Nc1[nH]nc2c1NN(c1ccc(Cl)cc1Cl)N2,48*,?,83*,3%
NC(=O)NC(=O)COC(=O)c1cccnc1Nc1ccccc1F,11,/,7,/
O=C(NC1CCCC1)C1CC(c2ccc(F)cc2)=NO1 (centres undefined),42*,3%,69*,23%
COCC(C)n1c(C)cc(C(=O)CSc2nc3ccccc3c(=O)[nH]2)c1C (centres undefined),16*,?,45,?
O=C(CCCc1nc2ccccc2s1)Nc1ccc(N2CCOCC2)cc1,10,/,-1,/
Cc1nn(C)cc1S(=O)(=O)Nc1ccc2c(c1)OCCO2,72*,0%[46.1 µM],69*,-3%
Nc1cc(N)nc(SCC(=O)c2ccccc2)n1,40*,12%,12,?
Cc1nc2ccccc2c(C)c1CC(=O)N(C)CC(=O)Nc1cccc(F)c1,/,-8%[46.1 µM],/,-20%
COc1ccccc1OCc1csc(N)n1,5,19%[46.1 µM],32,1%[46.1 µM]
CC1(C)OC(=O)C(=CNNc2c(Cl)cc(Cl)cc2Cl)C(=O)O1,-3,35%,-4,5%
C#CCOC(=O)c1cc(Cl)c(=O)n(Cc2ccc(Cl)cc2Cl)c1,1,/,-9,/
O=C(Nc1ccc2oc(-c3ccc(F)cc3)nc2c1)c1ccccc1F,29,1%,39*,-1%
Cc1cccc(CNC(=O)Cc2csc3ccccc23)c1,63*,?,75*,3%[46.1 µM]
CCSC(=S)Nc1c(C)n(C)n(-c2ccccc2)c1=O,-6,0%[46.1 µM],-3,2%[46.1 µM]
CC(=O)c1ccc(NC(=O)c2onc(C)c2Cl)cc1,39*,/,96*,/
COc1ccc(C(=O)NCCSC2CCCCC2)cc1,42*,?,80*,?
CCOc1ncccc1C(=O)OCC(=O)Nc1ccc(-c2nc3ccc(C)cc3s2)cc1,76*,13µM*,128*,?
CCCCn1c(=O)[nH]c(=O)c2c1nc(CN(C)Cc1cccc(OC)c1OC)n2CCC,-2,?,-6,-18%[46.1 µM]
SMILES,CHX counter,MARV entry inh,Shiga toxin inh,Lassa entry inh
O=C1CCC/C1=C/Nc1ccc(Cl)cc1,30*,/,72*,/
O=C1C(=C(O)c2ccccc2)C(=O)c2ccccc21,14*,20%,24,-5%
CC(C)=CC(=O)Nc1nnc(C)s1,16*,11%,25*,12%
Cc1ccc(C)c(NC(=O)Cn2c(=O)n(Cc3ccc4c(c3)OCO4)c(=O)c3oc4ccccc4c32)c1,/,/,/,2%[46.1 µM]
CCOC(=O)c1c(-c2ccccc2)nc2c(C)cccn12,12,20%,-16,1%
COc1ccc(S(=O)(=O)N2CCCCC2)cc1NC(=O)c1ccc([N+](=O)[O-])o1,23*,19%[46.1 µM],44*,-9%[46.1 µM]
